Inconclusive results are not listed. Calls of active or inactive are those of the source. The calls were made as follows: active = hit-call score of the fitted dose curve at least 0.9, where 1 is the maximum; inconclusive = response in the unintended direction; inactive = score below 0.9.
Test system: DIO1 (gene 1733)
Assay: CCTE_GLTED_hDIO1: CCTE's human Deiodinase 1 (DIO1) Inhibition Assay, Great Lakes Toxicology and Ecology Division (GLTED) Lab (AID 2283987);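 also: isolated human DIO1 enzyme in a cell-free setup rather than cells; enzyme activity read as free iodide liberated from substrate via Sandell-Kolthoff colorimetry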
In short: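 Cell-free human DIO1 enzyme incubated 3 h with test chemical; iodide freed from substrate then measured by Sandell-Kolthoff absorbance. Run in triplicate; loss of signal relative to DMSO taken as inhibition.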

Structure (SMILES) | AC50
CCCCCCCCn1sc(Cl)c(Cl)c1=O | 0.411 µM (active)
CCCCCCCCCCCCC[N+](C)(C)Cc1ccccc1 | 38.7 µM (active)
C=CC(=O)OCC(F)(F)C(F)(F)C(F)(F)COC(=O)C=C | 19.6 µM (active)
C=CC(=O)OCC(F)(F)C(F)(F)C(F)(F)C(F)(F)C(F)(F)C(F)(F)C(F)(F)C(F)F | 8.44 µM (active)
NS(=O)(=O)C(F)(F)C(F)(F)C(F)(F)C(F)(F)C(F)(F)C(F)(F)F | 44.3 µM (active)
CCCCCCCC/C=C\CCCCCCCC(=O)N(C)CC(=O)O | 95.4 µM (active)
CCCCCCCCCCCCCC[P+](CCCC)(CCCC)CCCC | 11.5 µM (active)
C=C(C)C(=O)OCC(F)(F)C(F)(F)C(F)(F)C(F)F | 25.5 µM (active)

Molecular target: Nucleoli Translocation, AR (gene 367) (UniProt P10275)
Sequence (P10275 whole entry, looked up): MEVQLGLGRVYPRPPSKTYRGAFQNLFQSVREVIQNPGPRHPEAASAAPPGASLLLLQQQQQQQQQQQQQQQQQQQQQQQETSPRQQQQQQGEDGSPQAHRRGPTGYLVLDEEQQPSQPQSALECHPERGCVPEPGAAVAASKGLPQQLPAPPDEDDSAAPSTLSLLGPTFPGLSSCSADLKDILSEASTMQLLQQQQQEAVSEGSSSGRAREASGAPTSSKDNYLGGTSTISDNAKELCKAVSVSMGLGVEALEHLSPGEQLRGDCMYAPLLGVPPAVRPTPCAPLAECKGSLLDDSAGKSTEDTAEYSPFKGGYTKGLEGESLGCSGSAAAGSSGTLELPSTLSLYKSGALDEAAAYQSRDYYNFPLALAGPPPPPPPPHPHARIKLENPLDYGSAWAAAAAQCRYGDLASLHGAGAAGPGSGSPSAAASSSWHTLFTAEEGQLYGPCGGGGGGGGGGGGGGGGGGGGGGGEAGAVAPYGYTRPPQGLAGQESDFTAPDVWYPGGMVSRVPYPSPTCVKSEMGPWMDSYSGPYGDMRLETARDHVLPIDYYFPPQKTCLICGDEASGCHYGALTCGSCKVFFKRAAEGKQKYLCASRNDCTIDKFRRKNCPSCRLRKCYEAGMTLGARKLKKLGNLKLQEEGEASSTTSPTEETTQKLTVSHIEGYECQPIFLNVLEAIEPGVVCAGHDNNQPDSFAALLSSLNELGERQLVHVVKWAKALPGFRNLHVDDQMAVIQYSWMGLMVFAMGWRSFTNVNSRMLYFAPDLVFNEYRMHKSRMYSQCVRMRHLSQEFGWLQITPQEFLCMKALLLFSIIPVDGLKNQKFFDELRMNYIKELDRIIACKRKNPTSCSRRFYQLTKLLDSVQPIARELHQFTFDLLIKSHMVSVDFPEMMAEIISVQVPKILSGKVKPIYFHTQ
Assay: UPITT_HCI_U2OS_AR_TIF2_Nucleoli_Antagonist: University of Pittsburgh U2OS Androgen Receptor-Transcriptional Intermediary Factor 2 (AR-TIF2) Antagonism High Content Imaging Assay for Nucleoli Translocation (AID 2283997)
In short: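 Compounds are added at 20 uM final concentration in 0.2% DMSO to U2OS cells carrying AR-RFP and TIF2-GFP fusions. Nucleolar AR-RFP fluorescence is then quantified by automated imaging. Antagonism is fitted positively against DHT baseline.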

Structure (SMILES) | outcome | AC50
Cc1cccc(C)n1 | inactive | –
O=C1C=CC(=O)N1c1ccccc1 | – | 5.44 µM (active)
CCCCCCCCCCCCC[N+](C)(C)Cc1ccccc1 | – | 13.7 µM (active)
C[C@]12CC[C@H]3C(=CCc4cc(O)ccc43)[C@@H]1CCC2=O | – | 0.234 µM (active)
CCCCCCCC/C=C\CCCCCCCC(=O)OCC(O)CO (configuration not stated) | inactive | –
CCc1ccc(C)nc1 | inactive | –
CCCCCCCCCc1ccc(OCCO)cc1 | inactive | –
CCN=C1C=CC(=C(c2ccc(N(CC)CC)cc2)c2ccc(N(CC)CC)cc2)c2ccccc21 | – | 1.4 µM (active)
F[Si-2](F)(F)(F)(F)F | inactive | –
COCCOCCC[Si](C)(O[Si](C)(C)C)O[Si](C)(C)C | inactive | –
CCCCCCCCCCCCCC[P+](CCCC)(CCCC)CCCC | – | 5.62 µM (active)
CC1CCCCC1 | inactive | –

Molecular target: Nucleoli Translocation, AR (gene 367) (UniProt P10275)
Assay: UPITT_HCI_U2OS_AR_TIF2_Nucleoli_Agonist: University of Pittsburgh U2OS Androgen Receptor-Transcriptional Intermediary Factor 2 (AR-TIF2) Agonism High Content Imaging Assay for Nucleoli Translocation (AID 2283998)
In short: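 U2OS cells expressing RFP-tagged human AR and GFP-tagged TIF2; red fluorescence in nucleoli quantified by high-content imaging. Primary screen at 20 uM final (0.2% DMSO); concentration-response 0.195–50 uM (0.5% DMSO), fitted upward versus DMSO.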

Structure (SMILES) | outcome | AC50
Cc1cccc(C)n1 | inactive | –
O=C1C=CC(=O)N1c1ccccc1 | inactive | –
CCCCCCCCCCCCC[N+](C)(C)Cc1ccccc1 | inactive | –
CCN=c1cc2oc3cc(NCC)c(C)cc3c(-c3ccccc3C(=O)OCC)c-2cc1C | – | 12.9 µM (active)
C[C@]12CC[C@H]3C(=CCc4cc(O)ccc43)[C@@H]1CCC2=O | inactive | –
CCCCCCCC/C=C\CCCCCCCC(=O)OCC(O)CO (configuration not stated) | inactive | –
CCc1ccc(C)nc1 | inactive | –
CCCCCCCCCc1ccc(OCCO)cc1 | inactive | –
F[Si-2](F)(F)(F)(F)F | inactive | –
COCCOCCC[Si](C)(O[Si](C)(C)C)O[Si](C)(C)C | – | 88.8 µM (active)
CCCCCCCCCCCCCC[P+](CCCC)(CCCC)CCCC | inactive | –
CC1CCCCC1 | inactive | –

— PubChem BioAssay (EPA / NIEHS)
